# Results reported in ChEMBL document CHEMBL2218924, “A broad activity screen in support of a chemogenomic map for kinase signalling research and drug discovery” (Biochem J, 2013).
# Experiments:
# [1] = target: T1, Serine/threonine-protein kinase TBK1 (Homo sapiens) (UniProt Q9UHD2); conditions: at 10 µM
# T1 sequence (whole entry): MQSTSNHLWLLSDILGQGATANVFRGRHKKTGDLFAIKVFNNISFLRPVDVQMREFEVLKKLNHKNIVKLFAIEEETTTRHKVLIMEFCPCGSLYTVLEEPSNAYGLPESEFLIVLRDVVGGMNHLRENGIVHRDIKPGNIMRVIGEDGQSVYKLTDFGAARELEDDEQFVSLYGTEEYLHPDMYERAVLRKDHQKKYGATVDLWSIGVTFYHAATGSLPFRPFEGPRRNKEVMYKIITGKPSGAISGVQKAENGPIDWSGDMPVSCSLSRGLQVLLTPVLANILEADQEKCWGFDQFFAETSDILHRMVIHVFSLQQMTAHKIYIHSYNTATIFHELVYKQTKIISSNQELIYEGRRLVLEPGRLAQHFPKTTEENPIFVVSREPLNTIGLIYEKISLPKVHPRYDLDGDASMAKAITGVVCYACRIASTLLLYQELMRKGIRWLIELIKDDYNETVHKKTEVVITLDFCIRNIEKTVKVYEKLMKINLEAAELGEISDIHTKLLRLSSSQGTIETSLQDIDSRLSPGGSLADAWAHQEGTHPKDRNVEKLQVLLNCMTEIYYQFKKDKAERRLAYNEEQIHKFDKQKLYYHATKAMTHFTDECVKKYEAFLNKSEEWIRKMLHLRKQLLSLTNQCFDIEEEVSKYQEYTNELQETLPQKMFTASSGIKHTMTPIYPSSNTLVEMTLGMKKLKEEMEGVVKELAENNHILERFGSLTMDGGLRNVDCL
# [2] = target: T2, TGF-beta receptor type-1 (Homo sapiens) (UniProt P36897); conditions: at 1 µM
# T2 sequence (whole entry): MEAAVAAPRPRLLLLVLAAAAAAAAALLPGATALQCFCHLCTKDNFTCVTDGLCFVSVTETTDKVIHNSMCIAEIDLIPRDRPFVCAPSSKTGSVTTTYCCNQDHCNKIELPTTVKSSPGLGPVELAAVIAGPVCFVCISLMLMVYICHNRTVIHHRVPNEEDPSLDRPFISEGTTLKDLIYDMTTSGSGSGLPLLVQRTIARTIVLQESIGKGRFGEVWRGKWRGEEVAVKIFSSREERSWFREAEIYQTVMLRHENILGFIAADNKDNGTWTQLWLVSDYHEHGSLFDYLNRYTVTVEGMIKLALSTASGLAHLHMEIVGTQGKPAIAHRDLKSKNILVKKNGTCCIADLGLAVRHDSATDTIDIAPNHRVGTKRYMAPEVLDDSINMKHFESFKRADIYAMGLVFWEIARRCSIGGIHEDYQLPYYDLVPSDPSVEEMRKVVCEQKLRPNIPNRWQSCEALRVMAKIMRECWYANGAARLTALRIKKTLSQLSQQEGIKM
# [3] = target: T2, TGF-beta receptor type-1 (Homo sapiens); conditions: at 10 µM
# [4] = target: Insulin-like growth factor 1 receptor (Homo sapiens) (UniProt P08069); conditions: at 1 µM
# Insulin-like growth factor 1 receptor (Homo sapiens), sequence (P08069 31-736 limits assumed): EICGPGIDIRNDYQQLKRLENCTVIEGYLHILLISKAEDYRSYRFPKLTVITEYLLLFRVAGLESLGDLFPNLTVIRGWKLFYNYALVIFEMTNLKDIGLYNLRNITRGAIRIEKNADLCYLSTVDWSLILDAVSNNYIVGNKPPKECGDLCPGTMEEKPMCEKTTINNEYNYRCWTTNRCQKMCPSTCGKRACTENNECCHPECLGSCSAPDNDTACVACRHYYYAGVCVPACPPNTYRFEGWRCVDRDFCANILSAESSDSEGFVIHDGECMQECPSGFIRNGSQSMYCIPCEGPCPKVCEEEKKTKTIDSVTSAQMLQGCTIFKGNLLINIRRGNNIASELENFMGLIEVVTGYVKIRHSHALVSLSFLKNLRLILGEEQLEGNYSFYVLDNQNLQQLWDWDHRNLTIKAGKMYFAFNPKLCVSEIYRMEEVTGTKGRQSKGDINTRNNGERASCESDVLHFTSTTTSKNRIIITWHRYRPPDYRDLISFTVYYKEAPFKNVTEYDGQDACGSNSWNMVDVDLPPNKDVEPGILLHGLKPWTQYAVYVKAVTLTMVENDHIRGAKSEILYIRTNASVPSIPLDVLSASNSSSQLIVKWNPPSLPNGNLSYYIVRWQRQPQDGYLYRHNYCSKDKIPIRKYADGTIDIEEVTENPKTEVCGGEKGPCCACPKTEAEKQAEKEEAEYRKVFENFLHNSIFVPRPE
# Insulin-like growth factor 1 receptor (Homo sapiens), sequence (P08069 741-1367 limits assumed): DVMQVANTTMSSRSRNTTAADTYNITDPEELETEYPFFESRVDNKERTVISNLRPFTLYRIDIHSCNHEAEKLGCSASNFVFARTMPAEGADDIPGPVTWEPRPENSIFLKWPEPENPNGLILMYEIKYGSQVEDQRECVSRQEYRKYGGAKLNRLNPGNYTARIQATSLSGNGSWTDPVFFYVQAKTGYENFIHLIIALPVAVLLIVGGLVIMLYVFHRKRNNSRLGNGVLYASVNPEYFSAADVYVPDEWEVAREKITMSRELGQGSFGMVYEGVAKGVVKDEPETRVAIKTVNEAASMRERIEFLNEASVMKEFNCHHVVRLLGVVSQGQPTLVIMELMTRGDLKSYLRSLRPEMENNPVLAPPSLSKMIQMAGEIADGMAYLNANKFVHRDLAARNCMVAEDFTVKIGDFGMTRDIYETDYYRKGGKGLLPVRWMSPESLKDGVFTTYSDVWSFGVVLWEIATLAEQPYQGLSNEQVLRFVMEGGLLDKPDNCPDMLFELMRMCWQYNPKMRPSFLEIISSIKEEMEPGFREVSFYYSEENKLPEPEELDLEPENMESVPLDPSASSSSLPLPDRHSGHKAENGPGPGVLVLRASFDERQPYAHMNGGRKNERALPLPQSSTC
# [5] = target: Insulin-like growth factor 1 receptor (Homo sapiens) (UniProt P08069); conditions: at 10 µM
# [6] = target: T3, Inhibitor of nuclear factor kappa-B kinase subunit alpha (Homo sapiens) (UniProt O15111); conditions: at 1 µM
# T3 sequence (whole entry): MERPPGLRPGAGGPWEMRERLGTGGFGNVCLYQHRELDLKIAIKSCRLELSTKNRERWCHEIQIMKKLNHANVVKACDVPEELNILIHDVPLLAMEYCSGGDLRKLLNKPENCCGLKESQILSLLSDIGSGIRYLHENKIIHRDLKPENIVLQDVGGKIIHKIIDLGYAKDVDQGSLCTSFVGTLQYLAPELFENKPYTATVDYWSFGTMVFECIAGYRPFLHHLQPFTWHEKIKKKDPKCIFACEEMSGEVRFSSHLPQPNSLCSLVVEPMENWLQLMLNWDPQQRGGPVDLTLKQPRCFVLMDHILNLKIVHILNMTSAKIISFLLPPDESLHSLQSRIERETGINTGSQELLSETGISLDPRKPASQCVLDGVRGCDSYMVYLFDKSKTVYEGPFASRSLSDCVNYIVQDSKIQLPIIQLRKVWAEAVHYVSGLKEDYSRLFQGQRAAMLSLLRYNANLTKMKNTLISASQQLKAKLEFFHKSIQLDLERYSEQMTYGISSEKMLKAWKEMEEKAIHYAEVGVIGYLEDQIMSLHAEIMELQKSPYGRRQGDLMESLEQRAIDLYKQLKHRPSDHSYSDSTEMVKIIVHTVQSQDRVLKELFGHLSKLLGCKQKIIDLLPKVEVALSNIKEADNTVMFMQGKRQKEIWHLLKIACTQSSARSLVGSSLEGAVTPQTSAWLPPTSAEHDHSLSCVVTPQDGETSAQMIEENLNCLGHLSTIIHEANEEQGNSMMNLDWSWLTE
# [7] = target: T3, Inhibitor of nuclear factor kappa-B kinase subunit alpha (Homo sapiens); conditions: at 10 µM
# [8] = target: T4, Inhibitor of nuclear factor kappa-B kinase subunit beta (Homo sapiens) (UniProt O14920); conditions: at 1 µM
# T4 sequence (whole entry): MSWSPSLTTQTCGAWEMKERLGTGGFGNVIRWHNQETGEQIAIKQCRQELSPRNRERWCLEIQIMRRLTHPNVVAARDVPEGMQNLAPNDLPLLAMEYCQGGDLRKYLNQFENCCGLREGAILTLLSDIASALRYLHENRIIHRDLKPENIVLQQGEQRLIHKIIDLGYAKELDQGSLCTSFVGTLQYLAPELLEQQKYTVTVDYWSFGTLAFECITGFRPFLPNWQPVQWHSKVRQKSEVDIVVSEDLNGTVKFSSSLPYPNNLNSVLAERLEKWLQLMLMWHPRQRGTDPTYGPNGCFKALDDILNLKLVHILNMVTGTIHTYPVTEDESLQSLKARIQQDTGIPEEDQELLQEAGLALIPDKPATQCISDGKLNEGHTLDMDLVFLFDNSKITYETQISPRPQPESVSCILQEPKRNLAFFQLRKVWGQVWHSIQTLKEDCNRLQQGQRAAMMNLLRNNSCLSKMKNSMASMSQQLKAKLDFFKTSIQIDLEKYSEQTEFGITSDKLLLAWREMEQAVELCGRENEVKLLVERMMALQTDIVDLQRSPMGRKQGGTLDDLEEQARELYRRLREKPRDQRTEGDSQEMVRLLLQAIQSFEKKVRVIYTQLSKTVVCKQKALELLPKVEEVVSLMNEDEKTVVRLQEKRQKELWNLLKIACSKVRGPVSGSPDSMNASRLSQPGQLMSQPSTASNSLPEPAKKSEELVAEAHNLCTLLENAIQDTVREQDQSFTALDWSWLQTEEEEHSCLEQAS
# [9] = target: T4, Inhibitor of nuclear factor kappa-B kinase subunit beta (Homo sapiens); conditions: at 10 µM
# [10] = target: Insulin receptor (Homo sapiens) (UniProt P06213); conditions: at 1 µM
# Insulin receptor (Homo sapiens), sequence (P06213 28-758 limits assumed): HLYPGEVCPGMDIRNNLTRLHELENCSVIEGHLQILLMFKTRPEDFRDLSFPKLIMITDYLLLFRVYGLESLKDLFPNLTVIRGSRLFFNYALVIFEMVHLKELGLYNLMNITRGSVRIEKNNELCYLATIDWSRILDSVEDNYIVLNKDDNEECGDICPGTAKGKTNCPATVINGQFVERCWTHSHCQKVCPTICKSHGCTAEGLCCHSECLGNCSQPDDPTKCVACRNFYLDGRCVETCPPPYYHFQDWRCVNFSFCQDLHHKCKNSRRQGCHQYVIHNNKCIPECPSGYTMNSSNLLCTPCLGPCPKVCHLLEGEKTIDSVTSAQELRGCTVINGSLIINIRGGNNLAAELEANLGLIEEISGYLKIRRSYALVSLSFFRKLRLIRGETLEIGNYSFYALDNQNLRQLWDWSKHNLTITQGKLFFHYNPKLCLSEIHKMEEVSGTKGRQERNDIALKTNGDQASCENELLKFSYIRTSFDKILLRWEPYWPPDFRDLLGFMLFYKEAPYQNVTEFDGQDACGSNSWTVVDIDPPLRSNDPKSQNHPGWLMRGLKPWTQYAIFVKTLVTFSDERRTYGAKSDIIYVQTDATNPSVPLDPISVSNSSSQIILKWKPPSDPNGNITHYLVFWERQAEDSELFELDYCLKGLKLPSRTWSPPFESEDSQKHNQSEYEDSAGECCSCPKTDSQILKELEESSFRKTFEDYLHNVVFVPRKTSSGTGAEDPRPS
# Insulin receptor (Homo sapiens), sequence (P06213 763-1382 limits assumed): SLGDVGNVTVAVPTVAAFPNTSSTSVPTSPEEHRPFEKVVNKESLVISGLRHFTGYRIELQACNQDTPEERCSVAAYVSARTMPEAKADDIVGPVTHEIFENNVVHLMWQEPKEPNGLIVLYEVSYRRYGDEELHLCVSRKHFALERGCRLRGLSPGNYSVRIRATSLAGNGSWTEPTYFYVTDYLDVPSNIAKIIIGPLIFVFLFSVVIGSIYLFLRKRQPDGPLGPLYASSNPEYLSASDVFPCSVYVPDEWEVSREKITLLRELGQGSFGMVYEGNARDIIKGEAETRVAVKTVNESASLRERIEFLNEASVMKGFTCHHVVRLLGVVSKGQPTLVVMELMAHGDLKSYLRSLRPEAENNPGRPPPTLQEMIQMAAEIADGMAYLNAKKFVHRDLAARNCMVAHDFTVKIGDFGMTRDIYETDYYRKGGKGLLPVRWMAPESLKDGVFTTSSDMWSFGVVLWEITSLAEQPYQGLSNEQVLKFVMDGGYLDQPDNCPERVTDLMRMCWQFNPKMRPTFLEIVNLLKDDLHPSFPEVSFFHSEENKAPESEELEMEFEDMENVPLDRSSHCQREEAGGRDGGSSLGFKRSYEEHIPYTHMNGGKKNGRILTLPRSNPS
compound,measurement,setting,value
CC(C)n1cnc2c(NCc3ccccc3)nc(NCCCO)nc21,residual activity,[1],66%
same,residual activity,[2],93%
same,residual activity,[3],81%
same,residual activity,[4],90%
same,residual activity,[5],87%
same,residual activity,[6],116%
same,residual activity,[7],104%
same,residual activity,[8],110%
same,residual activity,[9],94%
same,residual activity,[10],91%
